The source holds several records for some structures; these can differ, active in one and inactive in another. The source made the active and inactive calls. How the source made its calls: active means hit-call score of the fitted dose curve at least 0.9, where 1 is the maximum; inactive means score below 0.9.

Test [1] is described as follows: ATG_PXRE_CIS: Attagene CIS-FACTORIAL HepG2 Assay for human Pregnane X Receptor Element (PXRE) (AID 2282957). To be noted: HepG2 Attagene CIS-FACTORIAL PXRE reporter, mRNA; actives raise or lower the signal. Put shortly: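 Transiently transfected HepG2 cells were dosed and incubated for 24 h. RNA was then isolated, DNase-treated, reverse-transcribed and reporter sequences amplified. Labeled, HpaI-digested fragments were quantified by capillary electrophoresis against DMSO.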

Test [2] can be described thus: ATG_RORE_CIS: Attagene CIS-FACTORIAL HepG2 Assay for human RAR-related Orphan Receptor Element (RORE) (AID 2282959). To be noted: HepG2 Attagene cis-factorial RORE reporter, mRNA; actives raise or lower the signal. Put shortly: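 Readout: fluorescent reporter mRNA by RT-PCR plus capillary electrophoresis, 24 h after dosing transfected HepG2 cells. Endogenous transcription factor activity on a cis promoter element is measured. Gain or loss of signal fitted against DMSO.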

A short description of test [3]: ATG_Sox_CIS: Attagene CIS-FACTORIAL HepG2 Assay for human SRY-box transcription factor (SOX) (AID 2282960). To be noted: HepG2 Attagene cis-factorial SOX reporter, mRNA; actives raise or lower the signal. Put shortly:
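Read-out: fluorescent RT-PCR products of SOX1-linked reporter transcripts resolved by capillary electrophoresis, fitted bidirectionally against DMSO. Transiently transfected HepG2 cells, 24 h after chemical exposure, endogenous transcription factor activity.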

Test [4] is described as follows: ATG_SREBP_CIS: Attagene CIS-FACTORIAL HepG2 Assay for human Sterol Regulatory Element Binding (SREBP) (AID 2282962). To be noted: HepG2 Attagene cis-factorial SREBP reporter, mRNA; actives raise or lower the signal. Summed up:
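HepG2 cells transiently transfected with multiplexed cis-element reporter units report endogenous transcription factor activity. After 24 h of chemical exposure, reporter mRNA was quantified by RT-PCR, 6-FAM labelling, HpaI digestion and capillary electrophoresis; bidirectional fits used DMSO as baseline.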

Test [5] addresses Signal transducer and activator of transcription 3 (Homo sapiens) (UniProt P40763). As to the kind of experiment: ATG_STAT3_CIS: Attagene CIS-FACTORIAL HepG2 Assay for human Signal Transducer and Activator of Transcription 3 (STAT3) (AID 2282963). The conditions noted are these: HepG2, Attagene cis-factorial STAT3 reporter transcription; actives raise or lower the signal. Summed up:
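Endogenous STAT3-responsive cis-element activity was read in transiently transfected HepG2 cells after 24 h treatment. Reporter transcripts were quantified via RT-PCR and capillary electrophoresis, with DMSO as negative control and bidirectional curve fitting.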

Test [6] can be described thus: ATG_TA_CIS: Attagene CIS-FACTORIAL HepG2 Assay for human TA Basal Promoter (AID 2282964). The conditions noted are these: HepG2 Attagene CIS-factorial TA basal promoter reporter; actives raise or lower the signal. Summed up: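 Fluorescence from labelled RT-PCR reporter fragments, separated by capillary electrophoresis, gives the signal. Cells: HepG2 transiently carrying multiple reporter units, 24 h chemical dosing. Gain or loss relative to DMSO.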

The nature of test [7]: ATG_TCF_b_cat_CIS: Attagene CIS-FACTORIAL HepG2 Assay for human T-Cell-Factor with beta-catenin (TCF/b-cat) (AID 2282965). The conditions noted are these: HepG2 TCF/beta-catenin cis-reporter transcription, actives raise or lower the signal. Summed up:
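Endogenous TCF/LEF activity read as reporter transcript level via RT-PCR and capillary electrophoresis fluorescence in transfected HepG2, 24 h exposure; gain or loss of signal fitted against DMSO controls.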

Test [8] in a line: ATG_TAL_CIS: Attagene CIS-FACTORIAL HepG2 Assay for human TAL Basal Promoter (AID 2282966).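 Further: background control endpoint measuring basal TAL promoter reporter mRNA not a specific factor.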 To be noted: HepG2 Attagene cis-factorial TAL promoter reporter; actives raise or lower the signal. Put shortly:
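Readout: reporter mRNA, fluorescence by CE. System: HepG2, transient multi-reporter transfection, endogenous TF activity. Exposure: 24 h. Analysis: bidirectional, DMSO-normalized; background control.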

Test [9] concerns the target Transcription factor Sp1 (Homo sapiens) (UniProt P08047). As to the kind of experiment: ATG_Sp1_CIS: Attagene CIS-FACTORIAL HepG2 Assay for human Specificity Protein 1 (Sp1) (AID 2282961). To be noted: HepG2 Sp1 cis-reporter transcription, actives raise or lower the signal. Summed up:
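Read-out: fluorescence of 6-FAM-labeled, HpaI-digested RT-PCR products separated by capillary electrophoresis. HepG2 cells carried transfected cis-element reporter units and were exposed to chemicals for 24 h; gain or loss of signal fitted relative to DMSO.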

Chain of Signal transducer and activator of transcription 3 (Homo sapiens) (P40763 whole entry, looked up): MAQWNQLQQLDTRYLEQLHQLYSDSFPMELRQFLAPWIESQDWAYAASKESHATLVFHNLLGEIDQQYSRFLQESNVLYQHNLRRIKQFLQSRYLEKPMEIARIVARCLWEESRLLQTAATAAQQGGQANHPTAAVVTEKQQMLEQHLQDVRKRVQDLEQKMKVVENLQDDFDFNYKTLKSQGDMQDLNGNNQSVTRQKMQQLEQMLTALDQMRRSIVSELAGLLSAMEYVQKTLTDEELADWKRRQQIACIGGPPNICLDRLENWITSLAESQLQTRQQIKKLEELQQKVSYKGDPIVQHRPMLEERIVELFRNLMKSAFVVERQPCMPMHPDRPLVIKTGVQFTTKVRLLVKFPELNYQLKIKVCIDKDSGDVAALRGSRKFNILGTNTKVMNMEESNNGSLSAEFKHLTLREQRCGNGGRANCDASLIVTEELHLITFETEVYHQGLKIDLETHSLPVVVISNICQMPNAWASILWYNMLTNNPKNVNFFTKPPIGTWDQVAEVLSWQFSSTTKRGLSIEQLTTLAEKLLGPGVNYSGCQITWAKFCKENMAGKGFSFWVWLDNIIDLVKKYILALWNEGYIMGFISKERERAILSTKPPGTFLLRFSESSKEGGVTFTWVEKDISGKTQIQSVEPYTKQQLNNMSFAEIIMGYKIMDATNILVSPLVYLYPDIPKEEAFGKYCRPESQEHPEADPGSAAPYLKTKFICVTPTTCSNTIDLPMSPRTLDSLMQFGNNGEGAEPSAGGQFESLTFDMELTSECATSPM
Chain of Transcription factor Sp1 (Homo sapiens) (P08047 whole entry, looked up): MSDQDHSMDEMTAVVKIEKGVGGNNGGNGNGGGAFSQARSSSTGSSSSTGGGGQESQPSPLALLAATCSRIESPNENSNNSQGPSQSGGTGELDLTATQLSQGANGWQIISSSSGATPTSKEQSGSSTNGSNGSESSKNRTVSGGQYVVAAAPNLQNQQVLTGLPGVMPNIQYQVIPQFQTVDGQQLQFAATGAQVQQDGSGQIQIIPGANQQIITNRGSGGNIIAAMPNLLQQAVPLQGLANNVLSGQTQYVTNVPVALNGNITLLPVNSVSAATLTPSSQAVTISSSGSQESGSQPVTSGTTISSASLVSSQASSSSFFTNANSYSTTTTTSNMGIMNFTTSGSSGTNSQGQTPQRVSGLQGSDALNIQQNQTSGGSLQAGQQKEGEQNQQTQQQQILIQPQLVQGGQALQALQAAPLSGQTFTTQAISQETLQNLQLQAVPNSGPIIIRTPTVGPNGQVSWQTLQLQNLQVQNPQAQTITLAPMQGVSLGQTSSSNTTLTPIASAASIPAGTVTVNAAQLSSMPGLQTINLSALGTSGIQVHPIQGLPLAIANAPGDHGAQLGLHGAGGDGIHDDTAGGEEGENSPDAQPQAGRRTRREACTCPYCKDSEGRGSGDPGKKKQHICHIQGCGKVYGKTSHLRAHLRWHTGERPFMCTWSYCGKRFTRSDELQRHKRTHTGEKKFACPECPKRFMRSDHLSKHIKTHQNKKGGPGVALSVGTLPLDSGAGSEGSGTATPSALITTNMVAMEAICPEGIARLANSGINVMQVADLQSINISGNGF

`C[C@]12CC[C@@H](O)C[C@@H]1CC[C@@H]1[C@@H]2CC[C@]2(C)C(=O)CC[C@@H]12`: the AC50 – broadly, the concentration giving half of the maximal activity seen – in test [1] was 6.91 µM (active). Besides, the compound was classed as inactive in [2], in test [3], in [4], in [5], in [6] and in test [7]. The outcome in test [8] was inactive.

Take `O=C(Cl)OCCOCCOC(=O)Cl`: the call in [1], in [2], in [3], in test [9], in test [4] and in test [5] was inactive. Also, the compound was classed as inactive in test [6], in [7] and in test [8].

On to `CCCCN(CCCC)C(=S)[S-].CCCCN(CCCC)C(=S)[S-].[Ni+2]`, for which the AC50 in test [1] is 7.2 µM (active). The compound was classed as inactive in test [2], in test [3], in test [9], in test [5], in test [6] and in [7]. Also, in test [8], the outcome was inactive.

For `O=[N+]([O-])c1c2ccccc2cc2ccccc12`, the AC50 in test [1] is 3.8 µM (active). The compound was called inactive in test [2], in test [9], in [4], in test [5], in test [6] and in [7]. The call in test [8] was inactive.

Take `C=C(C)C(=O)OCC(CC)CCCC` (stereo not drawn): the compound was classed as inactive in test [1], in [3], in test [9], in test [4], in [5] and in [6]. In addition, in test [7], the compound was called inactive.

Turning to `OCCN(CCO)CCO`, the result in [1], in test [3], in test [9], in [4], in test [5] and in test [6] was inactive. Moreover, the call in test [7] was inactive.

As to `CCCCN(CCCC)C(=S)S`, the AC50 in test [1] is 25.1 µM (active); in test [3], 50.1 µM (active); in test [4], 128 µM (active); in test [7] it was 166 µM (active). Moreover, the compound was called inactive in test [2], in test [9], in test [5], in [6] and in [8].

As for `C=CC(Cl)CCl` (stereo not drawn), the AC50 in test [1] is 3.12 µM (active). The compound was called inactive in [2], in test [3], in test [9], in [4], in test [5] and in test [6]. The call in test [7] and in test [8] was inactive.

For the compound `c1ccc(-c2cccc(-c3ccccc3)c2)cc1`, the AC50 in test [1] was 11.3 µM (active). Besides, the result in test [3], in test [4], in test [5], in test [6], in test [7] and in test [8] was inactive.

Consider `Oc1c(Cl)cc(Cl)cc1Cl`, for which the compound was called inactive in test [1], in test [3], in test [5], in [6], in test [7] and in [8].

Turning to `CCCCCCCCCCCCOS(=O)(=O)O`, the outcome in test [1], in [3], in test [9], in test [4], in test [5] and in test [6] was inactive. For the same compound, the outcome in [7] and in [8] was inactive. For the same compound, the AC50 in [5] is 11.1 µM (active).

For `Cc1cc(SCc2sc(-c3ccc(C(F)(F)F)c(F)c3)nc2C)ccc1OCC(=O)O`, the AC50 was 1.32 µM (active) in [1], 8.36 µM (active) in [2], 23 µM (active) in [6] and 24.8 µM (active) in test [7]. Moreover, the result in test [3], in test [9] and in test [5] was inactive.

For `CC(C)(C)c1ccc(CCOc2ncnc3ccccc23)cc1`, the AC50 in [1] was 34.7 µM (active). The compound was classed as inactive in test [2], in [3], in test [9], in [5], in [6] and in test [7]. Further, the outcome in test [8] was inactive.

For `O=S1OC[C@@H]2[C@H](CO1)[C@]1(Cl)C(Cl)=C(Cl)[C@@]2(Cl)C1(Cl)Cl` (stereo partly drawn), the AC50 in [1] is 2.34 µM (active). Also, the outcome in test [2], in [9], in test [4], in test [5], in [6] and in test [7] was inactive. Besides, in test [8], the compound was called inactive.

In the case of `CNC(=O)O/N=C/C(C)(C)S(C)(=O)=O`, the outcome in [1], in test [2], in [9], in [5], in test [6] and in [7] was inactive. The outcome in test [8] was inactive.

Turning to `c1ccc2c(c1)Oc1ccccc1O2`, in test [1], the AC50 was 75.9 µM (active). Further, the compound was classed as inactive in test [2], in [9], in test [5], in test [6], in test [7] and in test [8].

In the case of `O=c1nc(O)n(Cl)c(=O)n1Cl`, the result in [1], in test [3], in test [9], in test [4], in [5] and in [6] was inactive. Also, the outcome in [7] and in test [8] was inactive.

Regarding `O=CCCl`, the AC50 in [1] was 37.2 µM (active); in [4], 26.6 µM (active); in test [6], 182 µM (active). In addition, the result in test [9], in test [5], in [7] and in test [8] was inactive.

As for `O=C(CBr)c1ccc(O)cc1`, the outcome in [1], in test [2], in [3], in test [9], in test [4] and in test [5] was inactive. Besides, the outcome in test [6], in test [7] and in test [8] was inactive.

`CCCCC(CC)COC(=O)Cl` (stereo not drawn): the outcome in [1], in test [3], in test [9], in test [5], in test [6] and in test [7] was inactive. Also, in test [8], the call was inactive.

Turning to `C[N+](C)(C)Cc1ccccc1`, the compound was classed as inactive in test [1], in test [9], in [4], in [5], in [6] and in test [7].

As for `CC(C)(C1CCC(O)CC1)C1CCC(O)CC1` (stereo not drawn), in test [1], the AC50 is 35.3 µM (active). The compound was called inactive in test [3], in test [9], in test [4], in test [5], in test [6] and in test [7]. In addition, the compound was called inactive in [8].

Take `NNCCO`: the call in [1], in [3], in [4], in test [5], in [6] and in test [7] was inactive. Moreover, the outcome in test [8] was inactive. Besides, in [2], the AC50 is 25.4 µM (active).

Take `O=NN1CCCCCCC1`: the AC50 in [1] was 47.4 µM (active). The compound was called inactive in test [3], in [9], in test [5], in test [6], in test [7] and in test [8].

As for `CCOP(=O)(OCC)SCCSCC`, the concentration at half-maximal activity (AC50) in [1] was 57.2 µM (active). Besides, the call in test [2], in test [3], in test [9], in [4], in [5] and in [6] was inactive. Moreover, the compound was called inactive in [7] and in test [8].

`CN(C)C(=S)S`: the AC50 in [1] is 26.3 µM (active). The compound was classed as inactive in test [3], in [9], in [4], in test [5], in test [6] and in test [7]. Further, the result in test [8] was inactive.

On to `Cc1cc(C)cc(C)c1`, for which the result in [1], in test [2], in [3], in [9], in test [4] and in [5] was inactive. The outcome in test [6], in test [7] and in [8] was inactive.

For `CC(C)C(C)(N)C#N` (stereo not drawn), in [1], the AC50 is 26 µM (active). In addition, the call in [2], in test [3], in test [4], in [5], in test [6] and in test [7] was inactive. The result in test [8] was inactive.

(Values after PubChem BioAssay (EPA / NIEHS).)
